Bioassay records as filed in PubChem.
Many of the other results were omitted from the sample, so hits are more common in it than they were.
RmlC RmlD mix = RmlC/RmlD inhibition, mixture screen. inhibition, % at 5.5 µM. 110,000 compounds, 0.39% hits. AID 1532. RmlC/RmlD coupled enzyme inhibition, 384-well mixture HTS; in the data active = inhibition above about 30%, passing the limit was not always enough
HIV RNase H inh = inhibitors of HIV-1 reverse transcriptase RNase H. inhibition, % at 10 µM. P04585. RT-RNase H RNA/DNA duplex cleavage, fluorescence. 65,000 compounds, 1.9% hits; in the data active = inhibition above about 50%
RmlCD fluor art = counter-screen for RmlC/RmlD inhibitors: fluorescence artifact. 360 compounds, 96% hits. AID 1696. calls only. shares compounds with RmlC RmlD mix. RmlC/RmlD assay fluorescence artifact counter-screen; call rule not given here;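 also: compound alone with no enzyme and no substrates present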
A number is an active result; . = inactive; / = no result given; + = active, no number.

SMILES	RmlC RmlD mix	HIV RNase H inh	RmlCD fluor art
COc1ccc(Cn2nnnc2C(c2ccccc2OC)N2CCC(C(N)=O)CC2)cc1 (configuration not stated)	.	.	/
Cc1nnc(SCC(N)=O)n1CCc1ccccc1	.	/	/
COc1ccc(-c2cc(C(F)(F)F)n3nc(N)nc3n2)cc1	75	/	+
CCOc1ccc(N2CC(=O)N(c3ccc(OCC)cc3)CC2=O)cc1	.	/	/
Cc1cc(C)c2c(n1)nn1c(N3CCN(c4ccccc4)CC3)cc(C)nc21	.	.	/
Cc1cccc(Nc2nnc(-c3ccc(C(=O)N4C[C@H]5C[C@H](C4)c4cccc(=O)n4C5)cc3)c3ccccc23)c1	.	/	/
O=C(Nc1ccc2oc(-c3ccccc3Cl)nc2c1)c1ncn[nH]1	.	.	/
CCCCOCCCn1c(-c2ccco2)nc2nc3ccccc3nc21	41	.	+
CCC(C(=O)NCc1ccccc1OC)n1nc(C)n2c(cc3occc32)c1=O (configuration not stated)	.	/	/
Cc1cc(-c2cc(C(=O)Nc3ccccc3)on2)nc(NC2CCCC2)n1	.	/	/
O=c1ccc(Cl)cn1Cc1ccccc1F	.	/	/
CCCCc1cc(=O)oc2c(CN(C)C)c(O)ccc12	72	.	+
Cc1cc(Cl)c(S(=O)(=O)N2CCN(c3ccccc3)CC2)cc1OCC(N)=O	.	/	/
Cc1cc(C)c(S(=O)(=O)ON2C(=O)c3ccccc3C2=O)cc1C	146	/	+
COc1ccc(CC(=O)Nc2cc(C)c3c(=O)oc4ccccc4c3n2)cc1	.	.	/
COc1ccc(-c2cc(C(F)(F)F)c(C#N)c(SCC(=O)Nc3nc(C)co3)n2)cc1	+	/	+
COc1ccc(-c2c([C@H]3[C@H]4C=CC[C@@H](C)[C@@H]4C(=O)N3Cc3ccccc3)ccc3ccccc23)cc1OC	.	/	/
COC(=O)c1c(N)n(-c2ccc(N3CCOCC3)cc2)c2nc3ccccc3nc12	/	.	/
Nc1c(-c2ccc(Cl)cc2)cnn1C1CCS(=O)(=O)C1 (configuration not stated)	.	/	/
CC(C)OC(=O)c1c(N)n(CCCN2CCOCC2)c2nc3ccccc3nc12	38	/	+
Cc1cc(=O)oc2cc(OC(=O)c3ccccc3)ccc12	46	/	+
Cc1cc2oc(=O)cc(CN3CCC(C)CC3)c2cc1Cl	.	.	/
COCCN(CCOC)Cc1c(O)ccc2c3c(c(=O)oc12)CCC3	.	.	/
C/C=C/Cn1c(SCc2ccc(C)cc2)nc2c1c(=O)[nH]c(=O)n2C	.	.	/
Cc1cc(=O)oc2c(CN3CCC(C)CC3)c(O)c(Cl)cc12	149	.	+
SMILES	RmlC RmlD mix	HIV RNase H inh	RmlCD fluor art
CC(C)(C)[C@H]1C=C(C(N)=O)O[C@@H](OCCCCO)C1	.	/	/
Cc1sc2ncnc(OCC(=O)NCc3cccs3)c2c1C	.	.	/
Cc1cc(C)c(C#N)c(SCC(=O)CC(=O)OC(C)C)n1	55	.	+
COc1cc(-c2nc3ccccn3c2/N=C/c2cc(OC)c(OC)c(OC)c2)ccc1O	44	/	+
CN(C(=O)c1ccc(C#N)cc1)c1nnc(-c2ccccn2)s1	40	/	.
COC(=O)Cc1c(C)c2c(OCc3nn[nH]n3)cc(C)cc2oc1=O	38	.	+
CCOC(=O)c1sc(NC(=O)CCN2C(=O)c3cccc([N+](=O)[O-])c3C2=O)c(C(=O)OCC)c1C	.	/	/
Cc1cc(=O)oc2c(CN3CCCCC3)c(O)c(Cl)cc12	94	.	+
Cn1c(C(=O)NCc2ccccn2)cc2c(=O)n(C)c3ccccc3c21	.	.	/
CCOC(=O)N1CCN(C(=O)c2ccc3nc4ccsc4c(=O)n3c2)CC1	/	.	/
CC(=O)OC(c1nc2ccccc2c(=O)n1C1CC2(OC1=O)c1ccccc1N1C(=O)C(C)(C)N(O)C12)C(C)C (configuration not stated)	.	/	/
c1ccc(Cn2ncc3ccccc32)cc1	.	.	/
CCc1cccc(C)c1NC(=O)C(c1ccccc1)N1CCC1=O (configuration not stated)	.	/	/
CCC(=O)NS(=O)(=O)c1ccc(-c2c(-c3ccccc3)noc2C)cc1	.	/	/
CCOC(=O)c1c(N)n(CCCOC(=O)c2ccco2)c2nc3ccccc3nc12	34	.	+
Cc1c(C(=O)NCc2ccc3c(c2)cc(C)n3C)cccc1[N+](=O)[O-]	.	/	/
CN(C)C(=O)COc1ccc2cc(-c3ccccc3)c(=O)oc2c1	55	.	+
Cc1onc(-c2ccccc2)c1-c1n[nH]c(=S)n1-c1ccccc1	.	/	/
Cc1cc(OC(=O)c2ccco2)c2c3c(c(=O)oc2c1)CCC3	.	.	/
COc1cc2c(cc1OC)-c1cc(OCc3cccnc3)nc(=O)n1CC2	115	.	+
CCOC(=O)c1c(N)n(CCN2CCCCC2)c2nc3ccccc3nc12	38	.	+
COc1ccc(-c2cnc3nc[nH]c(=O)c3n2)cc1	.	/	/
Cc1ccc(-c2nc3cnccn3c2Nc2c(C)cccc2C)o1	.	/	/
NC(=O)c1ccc(-c2ncc(-c3ccccc3)o2)cc1	73	.	+
COC(=O)c1c(N)n(-c2ccc(NC(C)=O)cc2)c2nc3ccccc3nc12	64	.	+
SMILES	RmlC RmlD mix	HIV RNase H inh	RmlCD fluor art
C/C(Cl)=C/Cn1c(SCc2ccc(Cl)cc2)nc2c1c(=O)[nH]c(=O)n2C	.	.	/
CCCCc1cn([C@@H](CCCCNC(=O)OC(C)(C)C)C(=O)N2CCN(C(=O)OC(C)(C)C)CC2)nn1	.	/	/
COc1ccc2cc3cc(C(=O)Nc4cc(OC)c(OC)c(OC)c4)oc3nc2c1	.	/	/
COC(CNC(=O)c1coc2nc3ccccc3nc12)OC	/	/	.
CCCCCOc1ccc(CSc2ncn[nH]2)cc1	.	/	/
C=C1CCN([C@@H](C)C(=O)NCc2ccc(OC)cc2)S(=O)(=O)c2ccccc21	.	/	/
CCn1c(SCC(=O)Nc2ccc3c(c2)OCCO3)nnc1-c1ccco1	.	.	/
COC(C[C@H](O)[C@@H](C)[C@H](O)COCc1ccccc1)OC	.	/	/
CCCCCCN(C(=O)CCCCCN1C(=O)NC(c2ccc(-c3ccccc3)cc2)C(C(=O)OCc2ccccc2)=C1C)C(C(=O)NCCCC)c1ccc(O)c(C(=O)OC)c1 (configuration not stated)	.	/	/
CCCCCCCCCCCC(=O)c1c(O)cccc1O	.	/	/
Cn1c(SCC(=O)NCc2ccco2)nc2ccccc2c1=O	.	.	/
CCN(CC)Cc1c(O)c(Cl)cc2c(C)c(C)c(=O)oc12	68	/	+
O=C(NNC(=O)c1cc(-c2ccco2)nc2ccccc12)c1ccccc1	/	/	+
CC(Sc1ccc(Cl)cc1)C(=O)Nc1ccc(S(=O)(=O)N2CCOCC2)cc1 (configuration not stated)	.	/	/
O=C(Nc1ccc2oc(-c3cccc4ccccc34)nc2c1)c1ncn[nH]1	.	/	/
N#Cc1c(N)n(CCOC(=O)c2cccc([N+](=O)[O-])c2)c2nc3ccccc3nc12	45	/	+
CC[C@@H](NS(=O)(=O)c1ccc(C)cc1)C(=O)Oc1ccc2c3c(c(=O)oc2c1)CCC3	/	/	+
O=C(NCCN1CCOCC1)c1ccc(=O)oc1	43	.	+
Cc1cc(C)c(C)c(S(=O)(=O)ON2C(=O)c3ccccc3C2=O)c1C	114	/	+
CNC(=O)N(c1ccccc1)c1ccccc1	.	.	/
O=C(c1ccc(F)cc1)n1ccc(-c2cnc(-c3ccccc3)s2)n1	80	/	+
COc1ccc(NC(=O)CSc2nc3sc(C)c(C)c3c(=O)n2Cc2ccco2)cc1	.	.	/
CCOC(=O)c1ccc(NC(=O)c2c(N)n(C)c(=O)n(C)c2=O)cc1	.	/	/
S=C1NCCc2ccc(Cl)cc2C1c1ccccc1 (configuration not stated)	.	/	/
CCOC(=O)c1c(-c2cccs2)csc1NC(=O)CC(C)C	.	/	/
COc1ccc(/C=N/NC(=O)Nc2cccc3nsnc23)c(OC)c1	39	/	+
